Among all 340,000 compounds or so, about 2,100 (0.62%) were called active.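 Rule for the calls: active = first-screen hits whose inhibition reached a set limit at any dose in the follow-up dose series; inconclusive = inhibition above the set first-screen limit but never retested; inactive = the rest.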 The list is a sample of the results. Entries with a potency or affinity are not part of this list.
These compounds were tested against Rac GTPase-activating protein 1 (Homo sapiens) (UniProt Q9H0H5) (assay: blockers of MgcRacGAP-driven Rac1 GTP hydrolysis – biochemical, ADP Hunter fluorescence, primary and confirmatory, confirmation (AID 624330;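 note: fluorescence reports GDP produced by GAP-driven GTP hydrolysis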)). Settings: MgcRacGAP-stimulated Rac1 GTP hydrolysis, at 30 µM, hits give high values, GST-tagged Rac1 F28L mutant substrate.
Rac GTPase-activating protein 1 (Homo sapiens), sequence (Q9H0H5 whole entry, looked up): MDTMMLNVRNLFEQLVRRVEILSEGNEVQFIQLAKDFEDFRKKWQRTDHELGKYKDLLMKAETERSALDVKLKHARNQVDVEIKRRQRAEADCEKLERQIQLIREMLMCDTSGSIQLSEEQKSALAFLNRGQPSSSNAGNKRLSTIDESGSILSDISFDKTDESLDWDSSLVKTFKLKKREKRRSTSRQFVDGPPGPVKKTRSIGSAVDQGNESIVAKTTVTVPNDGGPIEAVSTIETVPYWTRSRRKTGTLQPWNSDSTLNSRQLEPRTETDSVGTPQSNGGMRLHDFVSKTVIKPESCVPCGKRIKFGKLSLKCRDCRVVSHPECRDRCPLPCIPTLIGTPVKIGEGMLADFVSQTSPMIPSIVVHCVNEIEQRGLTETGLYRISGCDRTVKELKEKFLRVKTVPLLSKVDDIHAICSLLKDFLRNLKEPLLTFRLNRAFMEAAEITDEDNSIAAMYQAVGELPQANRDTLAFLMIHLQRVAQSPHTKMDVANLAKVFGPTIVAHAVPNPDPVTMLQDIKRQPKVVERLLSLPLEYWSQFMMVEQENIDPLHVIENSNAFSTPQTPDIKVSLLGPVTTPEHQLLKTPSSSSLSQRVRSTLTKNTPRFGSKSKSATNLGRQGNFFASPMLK

inhibition, inactive:
CCOc1ccc(S(=O)(=O)n2c([N+](=O)[O-])cnc2C)c(C)c1C 6.34%
Cc1[nH]c(=S)c(C#N)c(C)c1CC(=O)c1ccc(Br)cc1 8.21%
O=C(CN1C(=O)c2ccccc2S1(=O)=O)c1ccccc1 8.2%
O=C(CN1C(=O)c2ccccc2S1(=O)=O)c1ccc(F)c(F)c1 -3.06%
COCCN(C(=O)CSc1nnc(C)n1-c1ccccc1)c1c(N)n(Cc2ccccc2)c(=O)[nH]c1=O 9.16%
Cc1cc(OCC(=O)NCc2ccccn2)c2c(C)cc(=O)oc2c1 2.23%
CN(C)C/C=C(/c1ccc(Br)cc1)c1cccnc1 3.6%
CN(C)CCCO/N=C(\c1ccccc1)c1ccncc1 24.4%
CC(C)c1ccc(NC(=O)NCc2ccccn2)cc1 8.07%
C[C@H](CO)N1C[C@H](C)[C@@H](CN(C)C(=O)Nc2ccc(C(F)(F)F)cc2)Oc2ccc(NC(=O)CCC(F)(F)F)cc2C1=O 5.69%
COCC(C)OC(=O)C(C#N)c1nc2ccccc2nc1N1CCN(Cc2ccccc2)CC1 (configuration not stated) 6.54%
O=C(CCn1cnc(-c2ccccc2)c1-c1ccccc1)N/N=C/c1ccc(O)cc1 27.5%
O=C(Cn1cc(C(F)(F)F)ccc1=O)N/N=C/c1ccc(F)cc1 -1.82%
COc1ccc(/C=N/NC(=O)CCn2nc(C)cc2C)cc1O 26.5%
O=C(CCn1cnc2ccccc21)N/N=C/c1ccccc1O 0.87%
Cc1cc(C)n(CCC(=O)N/N=C/c2ccc(O)cc2O)n1 -27.4%
O=C(Cn1cc(C(F)(F)F)ccc1=O)N/N=C/c1ccc(Cl)cc1 11.1%
COc1ccc(/C=N/NC(=O)CCn2nc(C)cc2C)cc1 -2.7%
Cc1cc(C)n(CCC(=O)N/N=C/c2ccccc2O)n1 3.84%
O=C(Nc1ccc(C(=O)N2CCCCC2)cc1)c1ccc([N+](=O)[O-])cc1 1.12%
Cc1ccccc1-c1cc(C(=O)O)nn1CC1CC(c2cccc([N+](=O)[O-])c2)=NO1 (configuration not stated) 4.15%
COc1ccc(CCNC(=O)c2cc(C3CC3)nc3c2cnn3C(C)C)cc1 1.51%
O=C(Nn1cnnc1)c1ccc(OC(F)(F)C(F)C(F)(F)F)cc1 (configuration not stated) 7.79%
CCCNC(=S)NNC(=O)c1cc(-c2cccnc2)nc2ccccc12 0.84%
CS(=O)(=O)c1cccc(C(=O)Nc2cccc(S(=O)(=O)N3CCCC3)c2)c1 3.17%
CC(=O)N1CCN(C(=O)c2ccc(NS(=O)(=O)c3ccc4c(c3)OCCO4)cc2)CC1 5.18%
COc1ccccc1/C=N/NC(=O)CSc1ccc2ccccc2n1 17.4%
O=C(CSc1ccc2ccccc2n1)N/N=C/c1ccccc1O 4.3%
O=C(CNC(=O)c1ccc(Cl)cc1Cl)NCc1ccccn1 -0.06%
CC1CCN(S(=O)(=O)c2ccc3ccccc3c2)CC1 1.45%
CC1CCN(S(=O)(=O)c2ccc3[nH]c(=O)[nH]c3c2)CC1 6.82%
Cc1ccc2c(c1)N(C(C)C(=O)NCc1ccc3c(c1)OCO3)C(=O)CO2 (configuration not stated) 11.4%
Cc1ccc(C(=O)COC(=O)c2nc3nccc(C)n3n2)c(C)c1 5.3%
NC(=O)c1cc2ccncc2c2ccccc12 8.91%
CC1NC(C)(C)Cc2c1ccc1ccccc21 (configuration not stated) 2.36%
CC1CC2(CCCCC2)Nc2ccc3ccccc3c21 (configuration not stated) 12.5%
Cc1cccc(OCC(=O)NNC(=O)C2CCN(c3ncnc4sc(C)c(C)c34)CC2)c1 12.2%
COc1ccc(Nc2nc(OC)nc(OC)n2)cc1 14.1%
CNc1nc(Nc2ccc(C(C)=O)cc2)nc(OC(C(F)(F)F)C(F)(F)F)n1 8.39%
CCCC(C)NC(=O)CN1C(=O)c2cccc3cccc1c23 (configuration not stated) 7.54%
COc1ccc(CN(C)Cc2ccccc2)c(OC)c1OC 4.85%
CN(CCc1ccccn1)Cc1ccc(Cl)cc1 24%
CN(CCc1ccccn1)Cc1ccc(Cl)cc1Cl 19.1%
Cc1cccc(CN(C)CCc2ccccn2)c1 9.5%
Cc1ccc(CN(C)CCc2ccccn2)cc1 13%
CCc1ccc(CN(C)CCc2ccccn2)cc1 13.2%
CN(CCc1ccccn1)Cc1ccc(Cl)c(Cl)c1 27.1%
COc1ccc(CCN(C)Cc2ccc(OC)c(OCc3ccccc3)c2)cc1OC 18.3%
CC(C)=CCCC(C)=CCN1C(=O)CN(C)C1=O 4.98%
CC(=O)c1cccc(NC(=O)C(C)OC(=O)CCC2CCCCC2)c1 (configuration not stated) 1.73%
O=[N+]([O-])c1cccc(/C=N/n2cnnc2)c1O 4.49%
Cc1onc(-c2ccccc2Cl)c1C(=O)NCCCN1CCOCC1 12%
NS(=O)(=O)c1ccc(N/N=C/c2cn(-c3ccccc3)nc2-c2cccs2)cc1 2.12%
CCN(CCCCCCN)c1ccc2c(=O)[nH][nH]c(=O)c2c1 3.58%
Cc1ccc(-n2ncc3c(NNC(=O)c4ccco4)ncnc32)c(C)c1 7.64%
CCc1ccc(C2=NN(CCC(=O)NCC3CCCO3)C(=O)CC2)cc1 (configuration not stated) 11.8%
CCNC(=S)N(CCc1c(C)[nH]c2ccc(OC)cc12)Cc1cccnc1 12.7%
O=C(NCc1ccccc1)c1ccc2c(=O)[nH]c3c(C(=O)NCC4CCCO4)sc(=S)n3c2c1 (configuration not stated) 16.2%
O=C(NC1CCCCC1)c1sc(=S)n2c1[nH]c(=O)c1ccccc12 10.6%
Cc1ccccc1Cn1nc(C)c(NC(=O)c2cc(CC(C)C)on2)c1C 9.15%
COc1ccc(NC(=O)c2c(NC(=O)CNCc3ccco3)sc3c2CCC3)cc1 15.6%
COC(=O)c1c(NC(=O)c2ccco2)sc2c1CCC2 15.8%
CC(Sc1nncn1C)C(=O)Nc1nnc(C(C)C)s1 (configuration not stated) -0.22%
CC(=O)CSc1nnc(NC(=O)CCc2ccccc2)s1 2.89%
CCNC(=S)NNC(=O)c1cc(Br)cs1 11.2%
CCCCn1c(N)c(N(Cc2ccccc2OC)C(=O)C(C)Oc2ccc(F)cc2)c(=O)[nH]c1=O (configuration not stated) 6.07%
C=CCSc1nnc(NC(=O)CSc2nc(CCC)cc(=O)[nH]2)s1 12.2%
COc1cc(NC(=O)CN2C(=O)NC(C)(CCC(C)C)C2=O)cc(OC)c1 (configuration not stated) -1.63%
CCOC(=O)c1[nH]c2ccccc2c1NC(=O)CC -0.8%
CCOC(=O)c1[nH]c2ccccc2c1NC(C)=O 2.46%
COC(=O)c1[nH]c2ccc(C)cc2c1NC(=O)Oc1ccccc1 84.7%
CCOC(=O)Nc1c(C(=O)OC)[nH]c2cc(OC)ccc12 8.73%
C=CCOC(=O)Nc1c(C(=O)OC)[nH]c2ccccc12 13.1%
COC(=O)c1[nH]c2ccccc2c1NC(=O)c1c(F)cccc1F -14.4%
COC(=O)c1[nH]c2cc(OC)c(OC)cc2c1NC(=O)c1cccc(OC)c1 10.8%
C=CCOC(=O)Nc1c(C(=O)OC)[nH]c2ccc(Cl)cc12 0.34%
N#Cc1c(/N=C/c2cc(Br)cs2)sc2c1CCC2 14.5%
NC(=O)C[C@@H]1NC(=O)[C@H](CCC(=O)O)NC(=O)c2cc([N+](=O)[O-])cc(I)c2OCC[C@@H](C(N)=O)NC1=O 6.13%
CC1CCN(C(=O)CSc2nnc(-c3cccnc3)o2)CC1 7.43%
Cc1cc(C)nc(NC(=NCCc2c[nH]c3ccccc23)NC(=O)Nc2cccc([N+](=O)[O-])c2)n1 8.14%
Cc1ccc(-c2[nH]ncc2/C=C(\C#N)C(=O)NC2CCCCC2)cc1 6.42%
Cc1cc(C)c(C(=O)N2CCCC(C(=O)c3cc(F)ccc3F)C2)o1 (configuration not stated) 5.58%
CCOC(=O)c1[nH]c2ccc(OC)cc2c1NC(=O)c1cccc(OC)c1 5.01%
CCOC(=O)c1[nH]c2ccc(F)cc2c1NC(=O)c1ccccc1C(=O)O 66%
CCc1ccc(CN(C)C(=O)c2cc(COc3ccc(OC)cc3Cl)on2)nc1 10.7%
Oc1ccc(-c2nccc(-c3cccs3)n2)cc1 9.71%
c1ccc2nc(-c3nccs3)ccc2c1 1.49%
COc1cc(CCCN2CCNC[C@@H]2C(C)O)cc(OC)c1OC (some centres not stated) 3.02%
COc1ccc(N2CCN(C(=O)CCCn3c(=O)[nH]c4cc(Cl)ccc4c3=O)CC2)cc1 12.7%
Cc1nnc(SCc2ccc(Cl)c(Cl)c2)s1 5.65%
CCc1noc(C)c1C(=O)NNC(=O)c1ccc(Br)cc1 5.66%
CCOC(=O)/C(C#N)=C\c1ccc(OC)c(OC)c1 8.76%
COCCNC(=O)/C(C#N)=C/c1ccc2c(c1)OCO2 0.46%
CCOC(=O)/C(C#N)=C/c1ccc(OC)c(OC)c1 5.15%
COc1cc(/C=C(\C#N)C(=O)Nc2ccccn2)ccc1O 14.9%
N#C/C(=C\c1cccc(O)c1)C(=O)Nc1ccc2c(c1)OCCO2 7.83%
N#C/C(=C\c1ccc2c(c1)OCCO2)C(=O)Nc1ccc(C(=O)O)cc1 8.32%

— PubChem BioAssay AID624330 (Southern Research Specialized Biocontainment Screening …, 2012)
